Source: the supplement of paper PMC11732987, “Enantioselective OTUD7B fragment discovery through chemoproteomics screening and high-throughput optimisation” (Communications Chemistry, 2025)

How the values were obtained:
Assay in all cases: log2 ratio of Biotin-Ahx-Ub-VS probe labelling (fragment/DMSO); higher = less target engagement (more negative = stronger competition), active = hit call of the paper (q ≤ 0.05, log2 ratio ≤ -1)
Details in all cases: compound concentration: 200 uM; treatment time: 3 h
USP42 = molecular target: T1, USP42 (UniProt Q9H9J4)
T1 sequence (whole entry): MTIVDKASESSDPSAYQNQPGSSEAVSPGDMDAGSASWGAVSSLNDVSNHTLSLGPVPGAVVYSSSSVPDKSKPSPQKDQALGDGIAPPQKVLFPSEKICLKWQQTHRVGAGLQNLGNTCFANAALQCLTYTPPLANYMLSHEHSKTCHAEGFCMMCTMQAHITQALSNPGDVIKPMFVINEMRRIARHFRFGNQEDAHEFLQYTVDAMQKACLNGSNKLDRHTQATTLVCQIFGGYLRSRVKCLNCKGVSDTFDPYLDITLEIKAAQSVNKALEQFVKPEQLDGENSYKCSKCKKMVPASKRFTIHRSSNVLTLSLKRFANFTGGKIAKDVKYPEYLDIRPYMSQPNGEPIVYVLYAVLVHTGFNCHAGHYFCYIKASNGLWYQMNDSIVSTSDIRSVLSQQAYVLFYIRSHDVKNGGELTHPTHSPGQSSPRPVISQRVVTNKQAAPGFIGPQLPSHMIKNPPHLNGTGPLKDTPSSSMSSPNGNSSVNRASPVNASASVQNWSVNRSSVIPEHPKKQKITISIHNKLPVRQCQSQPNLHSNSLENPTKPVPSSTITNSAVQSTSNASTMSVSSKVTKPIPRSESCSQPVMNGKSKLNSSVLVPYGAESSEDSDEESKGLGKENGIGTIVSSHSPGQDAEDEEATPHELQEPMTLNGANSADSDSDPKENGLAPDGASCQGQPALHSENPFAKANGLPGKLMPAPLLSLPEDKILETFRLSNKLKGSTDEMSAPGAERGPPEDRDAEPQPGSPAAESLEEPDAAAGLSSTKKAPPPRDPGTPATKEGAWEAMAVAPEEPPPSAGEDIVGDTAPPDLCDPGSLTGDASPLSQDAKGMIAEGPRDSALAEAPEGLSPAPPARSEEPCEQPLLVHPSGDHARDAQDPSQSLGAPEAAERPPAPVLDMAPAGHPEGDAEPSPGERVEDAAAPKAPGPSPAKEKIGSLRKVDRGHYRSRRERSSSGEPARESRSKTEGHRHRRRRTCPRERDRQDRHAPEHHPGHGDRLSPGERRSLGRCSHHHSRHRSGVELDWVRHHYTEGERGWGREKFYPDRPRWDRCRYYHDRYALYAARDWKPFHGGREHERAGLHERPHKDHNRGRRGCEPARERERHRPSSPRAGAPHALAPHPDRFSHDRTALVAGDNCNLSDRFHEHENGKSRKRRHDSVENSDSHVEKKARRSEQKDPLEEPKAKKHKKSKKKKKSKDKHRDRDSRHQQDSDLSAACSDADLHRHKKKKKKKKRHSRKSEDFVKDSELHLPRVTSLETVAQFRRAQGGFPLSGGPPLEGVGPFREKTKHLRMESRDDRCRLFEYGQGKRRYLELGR
Summary of the method: (§1)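 Global-median-normalised Spectronaut label-free quantities were compared by unpaired t-test, and values are average log2 ratios of fragment over vehicle. Only proteins with ≥2 unique peptides were used. HEK293T lysate (495 µg per sample) was treated in triplicate with fragment at 200 µM or vehicle for 3 h and then with Biotin-Ahx-Ub-VS at 0.5 µM final for 1 h. Labelled DUBs were then NeutrAvidin-enriched, digested with LysC and trypsin, and run by diaPASEF LC-MS/MS.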

USP46 = USP46 (UniProt P62068)
Summary of the method: as §1

USP47 = molecular target: T2, USP47 (UniProt Q96K76)
T2 sequence (whole entry): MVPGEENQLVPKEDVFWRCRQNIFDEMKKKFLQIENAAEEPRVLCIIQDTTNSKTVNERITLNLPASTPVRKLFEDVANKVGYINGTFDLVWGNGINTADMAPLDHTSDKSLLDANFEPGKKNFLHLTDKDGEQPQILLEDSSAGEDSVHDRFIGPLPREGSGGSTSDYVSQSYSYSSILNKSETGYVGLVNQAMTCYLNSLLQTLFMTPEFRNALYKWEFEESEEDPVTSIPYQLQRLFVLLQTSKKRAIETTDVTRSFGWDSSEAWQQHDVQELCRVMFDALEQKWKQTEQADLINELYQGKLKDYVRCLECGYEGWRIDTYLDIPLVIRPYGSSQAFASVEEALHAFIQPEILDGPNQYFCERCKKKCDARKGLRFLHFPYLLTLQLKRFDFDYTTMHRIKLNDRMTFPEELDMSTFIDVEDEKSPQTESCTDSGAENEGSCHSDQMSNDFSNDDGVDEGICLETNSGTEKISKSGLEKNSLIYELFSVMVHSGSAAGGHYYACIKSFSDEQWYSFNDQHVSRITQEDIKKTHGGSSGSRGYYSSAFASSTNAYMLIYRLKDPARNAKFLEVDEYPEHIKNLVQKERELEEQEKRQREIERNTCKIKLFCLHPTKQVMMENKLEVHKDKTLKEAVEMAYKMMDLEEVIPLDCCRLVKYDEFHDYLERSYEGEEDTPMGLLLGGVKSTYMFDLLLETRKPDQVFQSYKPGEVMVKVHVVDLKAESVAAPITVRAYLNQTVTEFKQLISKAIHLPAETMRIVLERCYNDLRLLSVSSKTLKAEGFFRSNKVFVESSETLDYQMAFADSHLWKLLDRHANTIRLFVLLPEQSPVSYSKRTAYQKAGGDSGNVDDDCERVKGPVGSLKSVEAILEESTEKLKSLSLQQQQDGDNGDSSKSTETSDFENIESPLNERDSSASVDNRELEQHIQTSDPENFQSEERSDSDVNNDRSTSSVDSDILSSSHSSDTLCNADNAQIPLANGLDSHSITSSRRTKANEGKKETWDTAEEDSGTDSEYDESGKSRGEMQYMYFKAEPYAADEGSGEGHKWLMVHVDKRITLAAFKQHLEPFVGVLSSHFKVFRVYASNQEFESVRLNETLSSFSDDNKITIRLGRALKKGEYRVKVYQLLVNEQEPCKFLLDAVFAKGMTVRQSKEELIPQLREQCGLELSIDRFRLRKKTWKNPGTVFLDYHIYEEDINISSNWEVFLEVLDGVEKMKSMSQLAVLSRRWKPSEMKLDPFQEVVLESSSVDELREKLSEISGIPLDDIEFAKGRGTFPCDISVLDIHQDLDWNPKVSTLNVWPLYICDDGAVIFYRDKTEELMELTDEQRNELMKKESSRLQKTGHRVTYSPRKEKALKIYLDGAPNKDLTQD
Summary of the method: as §1

USP48 = molecular target: T3, USP48 (UniProt Q86UV5)
T3 sequence (whole entry): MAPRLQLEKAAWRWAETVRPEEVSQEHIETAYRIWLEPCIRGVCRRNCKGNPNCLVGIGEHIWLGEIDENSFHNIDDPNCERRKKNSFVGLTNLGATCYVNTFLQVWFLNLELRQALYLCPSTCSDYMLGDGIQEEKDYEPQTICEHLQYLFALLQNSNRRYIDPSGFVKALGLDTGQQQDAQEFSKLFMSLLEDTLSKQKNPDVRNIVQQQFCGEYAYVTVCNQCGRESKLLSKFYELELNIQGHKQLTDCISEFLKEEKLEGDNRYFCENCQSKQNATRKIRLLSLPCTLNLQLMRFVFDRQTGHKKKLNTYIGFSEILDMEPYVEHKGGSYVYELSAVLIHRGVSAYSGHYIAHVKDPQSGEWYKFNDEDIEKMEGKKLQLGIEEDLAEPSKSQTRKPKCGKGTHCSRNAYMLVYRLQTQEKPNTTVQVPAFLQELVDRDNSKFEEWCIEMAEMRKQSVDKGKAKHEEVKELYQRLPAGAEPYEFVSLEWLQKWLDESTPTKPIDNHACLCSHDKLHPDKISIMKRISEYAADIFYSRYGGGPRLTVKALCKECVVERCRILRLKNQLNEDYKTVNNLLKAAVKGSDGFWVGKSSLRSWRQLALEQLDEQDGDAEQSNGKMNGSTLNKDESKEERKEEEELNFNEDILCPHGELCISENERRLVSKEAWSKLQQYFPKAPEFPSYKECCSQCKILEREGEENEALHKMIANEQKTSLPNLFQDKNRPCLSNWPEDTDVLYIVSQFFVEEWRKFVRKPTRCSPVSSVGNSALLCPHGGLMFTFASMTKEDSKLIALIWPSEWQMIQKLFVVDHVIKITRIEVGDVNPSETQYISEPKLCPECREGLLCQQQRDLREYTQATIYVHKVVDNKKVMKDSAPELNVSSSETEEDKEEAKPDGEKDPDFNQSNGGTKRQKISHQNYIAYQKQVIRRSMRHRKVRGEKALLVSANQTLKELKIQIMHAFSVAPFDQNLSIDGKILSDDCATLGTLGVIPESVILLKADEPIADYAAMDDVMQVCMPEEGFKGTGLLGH
Summary of the method: as §1

USP5 = molecular target: T4, USP5 (UniProt P45974)
T4 sequence (whole entry): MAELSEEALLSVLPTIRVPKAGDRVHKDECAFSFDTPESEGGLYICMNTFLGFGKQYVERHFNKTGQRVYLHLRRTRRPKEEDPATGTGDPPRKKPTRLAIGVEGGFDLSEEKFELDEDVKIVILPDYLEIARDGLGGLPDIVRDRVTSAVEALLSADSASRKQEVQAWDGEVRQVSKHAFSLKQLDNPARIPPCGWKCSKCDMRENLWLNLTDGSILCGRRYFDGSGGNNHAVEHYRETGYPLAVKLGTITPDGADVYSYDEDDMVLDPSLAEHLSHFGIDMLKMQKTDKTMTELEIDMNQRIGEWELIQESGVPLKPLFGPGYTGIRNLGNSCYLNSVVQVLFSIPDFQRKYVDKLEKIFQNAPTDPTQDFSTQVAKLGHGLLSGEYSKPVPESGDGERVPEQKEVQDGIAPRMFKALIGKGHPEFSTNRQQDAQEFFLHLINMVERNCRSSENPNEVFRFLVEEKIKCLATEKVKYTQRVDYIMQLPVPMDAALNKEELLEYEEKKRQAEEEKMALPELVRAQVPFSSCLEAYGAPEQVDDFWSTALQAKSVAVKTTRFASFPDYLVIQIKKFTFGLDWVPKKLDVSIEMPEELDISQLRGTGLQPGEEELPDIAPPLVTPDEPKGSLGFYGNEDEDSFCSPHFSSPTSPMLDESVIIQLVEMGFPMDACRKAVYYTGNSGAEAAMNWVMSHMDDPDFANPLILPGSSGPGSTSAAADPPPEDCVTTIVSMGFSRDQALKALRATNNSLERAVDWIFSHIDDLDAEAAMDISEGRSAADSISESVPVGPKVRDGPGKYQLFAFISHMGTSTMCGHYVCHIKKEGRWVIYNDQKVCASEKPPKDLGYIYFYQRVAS
Summary of the method: as §1

USP54 = USP54 (UniProt Q70EL1)
Summary of the method: as §1

USP7 = USP7 (UniProt Q93009)
Summary of the method: as §1

USP8 = molecular target: T5, USP8 (UniProt P40818)
T5 sequence (whole entry): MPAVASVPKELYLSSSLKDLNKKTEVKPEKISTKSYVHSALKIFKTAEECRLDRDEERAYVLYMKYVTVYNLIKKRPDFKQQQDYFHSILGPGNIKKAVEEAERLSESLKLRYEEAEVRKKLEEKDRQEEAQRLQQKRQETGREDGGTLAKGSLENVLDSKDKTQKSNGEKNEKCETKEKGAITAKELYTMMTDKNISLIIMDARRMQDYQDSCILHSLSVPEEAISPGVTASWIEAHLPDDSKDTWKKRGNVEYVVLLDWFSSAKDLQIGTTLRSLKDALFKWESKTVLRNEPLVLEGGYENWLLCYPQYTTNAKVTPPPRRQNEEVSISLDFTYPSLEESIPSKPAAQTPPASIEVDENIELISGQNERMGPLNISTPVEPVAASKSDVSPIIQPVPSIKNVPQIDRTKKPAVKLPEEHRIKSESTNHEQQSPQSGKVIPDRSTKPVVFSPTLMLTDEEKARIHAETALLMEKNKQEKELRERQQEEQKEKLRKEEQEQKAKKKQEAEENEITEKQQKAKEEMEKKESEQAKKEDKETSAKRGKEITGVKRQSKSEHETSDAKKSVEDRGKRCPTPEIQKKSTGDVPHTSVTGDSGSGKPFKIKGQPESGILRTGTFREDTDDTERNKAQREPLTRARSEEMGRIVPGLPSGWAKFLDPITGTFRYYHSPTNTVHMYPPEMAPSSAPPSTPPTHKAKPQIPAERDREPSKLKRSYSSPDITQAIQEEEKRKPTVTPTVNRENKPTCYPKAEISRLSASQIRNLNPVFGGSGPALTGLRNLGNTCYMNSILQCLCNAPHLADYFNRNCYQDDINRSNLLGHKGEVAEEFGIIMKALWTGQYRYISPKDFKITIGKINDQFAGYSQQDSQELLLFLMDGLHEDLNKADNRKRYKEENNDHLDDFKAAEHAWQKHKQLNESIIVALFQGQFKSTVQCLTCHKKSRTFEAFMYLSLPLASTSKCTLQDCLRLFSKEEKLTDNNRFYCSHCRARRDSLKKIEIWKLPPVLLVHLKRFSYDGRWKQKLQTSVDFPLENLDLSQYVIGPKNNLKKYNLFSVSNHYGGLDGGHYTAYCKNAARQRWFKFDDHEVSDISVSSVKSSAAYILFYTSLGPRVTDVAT
Summary of the method: as §1

USP9X = USP9X (UniProt Q93008)
Summary of the method: as §1

UniProt O00487 = molecular target: UniProt O00487
Summary of the method: as §1

Measured: log2 ratio of Biotin-Ahx-Ub-VS probe labelling

Sequence of USP9X (Q93008 whole entry): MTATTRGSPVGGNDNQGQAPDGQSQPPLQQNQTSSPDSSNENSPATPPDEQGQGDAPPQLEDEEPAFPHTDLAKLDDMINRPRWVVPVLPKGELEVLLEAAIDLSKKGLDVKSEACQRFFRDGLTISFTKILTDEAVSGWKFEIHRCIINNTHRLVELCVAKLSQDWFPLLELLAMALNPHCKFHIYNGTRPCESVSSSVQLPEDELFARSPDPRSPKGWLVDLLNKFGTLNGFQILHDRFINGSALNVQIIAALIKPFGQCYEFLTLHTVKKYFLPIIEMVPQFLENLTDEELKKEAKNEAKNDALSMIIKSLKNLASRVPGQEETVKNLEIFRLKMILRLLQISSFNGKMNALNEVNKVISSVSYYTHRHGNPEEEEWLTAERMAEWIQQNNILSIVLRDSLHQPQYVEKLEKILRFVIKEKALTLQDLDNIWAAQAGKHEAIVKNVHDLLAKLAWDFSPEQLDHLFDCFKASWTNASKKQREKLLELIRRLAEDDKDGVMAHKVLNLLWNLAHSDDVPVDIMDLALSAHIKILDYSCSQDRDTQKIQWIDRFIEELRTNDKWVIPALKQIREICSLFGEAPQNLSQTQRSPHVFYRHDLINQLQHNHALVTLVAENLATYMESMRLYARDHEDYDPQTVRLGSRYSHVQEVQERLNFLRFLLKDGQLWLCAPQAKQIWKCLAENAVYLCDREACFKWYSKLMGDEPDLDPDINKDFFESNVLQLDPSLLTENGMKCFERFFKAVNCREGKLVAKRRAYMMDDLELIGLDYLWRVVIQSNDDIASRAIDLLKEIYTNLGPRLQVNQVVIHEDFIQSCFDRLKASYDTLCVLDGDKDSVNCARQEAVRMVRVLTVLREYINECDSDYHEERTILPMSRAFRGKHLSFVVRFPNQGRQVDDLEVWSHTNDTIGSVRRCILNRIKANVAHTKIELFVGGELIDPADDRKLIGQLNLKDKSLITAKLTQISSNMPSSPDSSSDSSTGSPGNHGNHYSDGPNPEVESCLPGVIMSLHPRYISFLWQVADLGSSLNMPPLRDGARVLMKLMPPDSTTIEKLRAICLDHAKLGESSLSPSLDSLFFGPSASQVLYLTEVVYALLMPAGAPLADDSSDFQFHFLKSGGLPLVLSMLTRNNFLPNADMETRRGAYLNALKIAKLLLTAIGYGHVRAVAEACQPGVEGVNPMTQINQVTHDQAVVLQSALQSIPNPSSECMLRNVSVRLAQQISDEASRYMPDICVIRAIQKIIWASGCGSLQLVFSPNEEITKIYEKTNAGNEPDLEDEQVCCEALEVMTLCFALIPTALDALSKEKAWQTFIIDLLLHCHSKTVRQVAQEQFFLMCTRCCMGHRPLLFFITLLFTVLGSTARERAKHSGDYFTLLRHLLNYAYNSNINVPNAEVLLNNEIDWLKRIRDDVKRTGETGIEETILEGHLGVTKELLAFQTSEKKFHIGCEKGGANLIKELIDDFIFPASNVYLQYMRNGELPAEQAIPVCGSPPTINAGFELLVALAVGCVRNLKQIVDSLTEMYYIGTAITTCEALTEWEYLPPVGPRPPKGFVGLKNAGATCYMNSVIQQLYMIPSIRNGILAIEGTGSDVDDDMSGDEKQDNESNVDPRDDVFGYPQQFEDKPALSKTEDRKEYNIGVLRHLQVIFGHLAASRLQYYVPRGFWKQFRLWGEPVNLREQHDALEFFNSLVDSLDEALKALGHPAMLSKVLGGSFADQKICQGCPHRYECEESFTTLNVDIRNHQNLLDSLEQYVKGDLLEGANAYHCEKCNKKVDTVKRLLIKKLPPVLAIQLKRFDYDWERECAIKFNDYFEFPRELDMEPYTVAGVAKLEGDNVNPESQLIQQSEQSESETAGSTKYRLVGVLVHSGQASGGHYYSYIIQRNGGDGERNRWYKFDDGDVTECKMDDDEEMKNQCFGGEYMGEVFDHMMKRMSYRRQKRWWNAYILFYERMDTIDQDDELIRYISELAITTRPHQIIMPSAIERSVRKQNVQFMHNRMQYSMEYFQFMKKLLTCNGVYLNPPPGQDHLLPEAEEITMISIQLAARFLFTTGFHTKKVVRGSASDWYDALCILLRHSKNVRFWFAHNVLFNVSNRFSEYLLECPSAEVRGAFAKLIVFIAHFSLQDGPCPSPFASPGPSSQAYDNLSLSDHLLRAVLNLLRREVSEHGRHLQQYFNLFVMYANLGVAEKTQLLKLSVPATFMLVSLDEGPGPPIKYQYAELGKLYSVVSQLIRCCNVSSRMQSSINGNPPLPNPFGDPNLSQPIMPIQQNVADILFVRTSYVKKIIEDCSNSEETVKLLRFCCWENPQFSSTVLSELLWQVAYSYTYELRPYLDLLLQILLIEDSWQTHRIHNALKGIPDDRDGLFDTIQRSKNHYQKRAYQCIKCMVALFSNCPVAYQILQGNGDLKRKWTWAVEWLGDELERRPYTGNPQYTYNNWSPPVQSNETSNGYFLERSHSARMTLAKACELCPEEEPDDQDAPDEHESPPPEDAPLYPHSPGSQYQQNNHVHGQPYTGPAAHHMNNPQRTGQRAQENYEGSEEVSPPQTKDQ
Sequence of UniProt O00487 (O00487 whole entry): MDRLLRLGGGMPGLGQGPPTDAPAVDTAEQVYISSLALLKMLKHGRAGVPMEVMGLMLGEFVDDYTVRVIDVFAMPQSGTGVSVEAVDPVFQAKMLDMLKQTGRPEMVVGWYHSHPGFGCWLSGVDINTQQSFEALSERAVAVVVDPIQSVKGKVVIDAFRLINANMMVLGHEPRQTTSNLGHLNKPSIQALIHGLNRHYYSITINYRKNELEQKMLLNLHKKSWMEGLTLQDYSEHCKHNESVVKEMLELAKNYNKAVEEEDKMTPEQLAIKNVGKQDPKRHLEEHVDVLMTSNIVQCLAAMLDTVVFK
Sequence of USP7 (Q93009 whole entry, looked up): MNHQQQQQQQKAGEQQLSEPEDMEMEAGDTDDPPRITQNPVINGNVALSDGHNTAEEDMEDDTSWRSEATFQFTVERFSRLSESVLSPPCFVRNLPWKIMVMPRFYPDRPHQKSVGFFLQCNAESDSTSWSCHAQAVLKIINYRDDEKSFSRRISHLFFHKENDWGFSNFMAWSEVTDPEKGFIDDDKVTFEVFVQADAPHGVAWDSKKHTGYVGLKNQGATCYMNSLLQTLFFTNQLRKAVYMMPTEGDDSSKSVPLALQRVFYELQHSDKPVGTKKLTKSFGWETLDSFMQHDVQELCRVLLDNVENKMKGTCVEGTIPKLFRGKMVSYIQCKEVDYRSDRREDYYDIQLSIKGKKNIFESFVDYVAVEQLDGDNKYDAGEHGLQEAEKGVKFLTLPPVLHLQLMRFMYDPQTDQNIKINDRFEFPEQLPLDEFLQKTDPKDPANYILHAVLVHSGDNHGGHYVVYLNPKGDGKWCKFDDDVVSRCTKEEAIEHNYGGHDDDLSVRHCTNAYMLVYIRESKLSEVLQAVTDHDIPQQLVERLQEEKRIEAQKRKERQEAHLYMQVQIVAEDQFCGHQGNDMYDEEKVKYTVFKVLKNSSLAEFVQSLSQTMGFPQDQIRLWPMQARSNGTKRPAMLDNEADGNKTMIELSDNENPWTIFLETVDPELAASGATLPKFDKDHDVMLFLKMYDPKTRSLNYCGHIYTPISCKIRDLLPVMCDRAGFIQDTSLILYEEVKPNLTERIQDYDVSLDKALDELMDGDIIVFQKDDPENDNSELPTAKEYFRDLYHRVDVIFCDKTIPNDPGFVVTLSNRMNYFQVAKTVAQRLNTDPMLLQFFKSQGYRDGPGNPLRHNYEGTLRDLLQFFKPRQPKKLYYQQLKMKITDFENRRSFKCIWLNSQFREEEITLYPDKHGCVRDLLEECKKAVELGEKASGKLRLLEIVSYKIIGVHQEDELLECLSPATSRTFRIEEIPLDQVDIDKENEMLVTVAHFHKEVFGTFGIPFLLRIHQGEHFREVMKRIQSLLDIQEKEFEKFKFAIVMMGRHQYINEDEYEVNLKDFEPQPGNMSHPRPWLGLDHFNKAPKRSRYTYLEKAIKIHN
Sequence of USP46 (P62068 whole entry): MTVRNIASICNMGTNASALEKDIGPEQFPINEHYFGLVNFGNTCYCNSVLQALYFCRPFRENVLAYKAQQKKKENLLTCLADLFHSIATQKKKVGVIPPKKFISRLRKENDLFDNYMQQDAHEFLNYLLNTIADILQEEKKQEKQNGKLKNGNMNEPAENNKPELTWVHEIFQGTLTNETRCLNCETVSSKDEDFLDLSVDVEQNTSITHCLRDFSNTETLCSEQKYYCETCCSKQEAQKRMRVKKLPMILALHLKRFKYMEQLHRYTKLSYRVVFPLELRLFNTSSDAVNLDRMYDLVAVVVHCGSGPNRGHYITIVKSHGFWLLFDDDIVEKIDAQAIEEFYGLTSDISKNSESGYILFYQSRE

Cc1ccc(CNC(=O)CCl)nc1C.Cl
inactive: USP42 0.369 | USP46 0.12 | USP47 0.076 | USP48 -0.13 | USP5 -0.461 | USP54 -0.18 | USP7 -0.299 | USP8 -0.217 | USP9X 0.0101 | UniProt O00487 -0.156
